# Screening results (PubChem BioAssay)
# Only some compounds are listed: those with a hit (about 8.7% of all), similar ones and a draw of the others.
# Sfp PPTase inh: Sfp phosphopantetheinyl transferase inhibition; hit rate 3.5% among 310,000; Potency, µM, hits mostly inhibitors; Biochemical Sfp PPTase activity, qHTS;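 also: the enzyme is Sfp with the accession as filed and its product quenches rhodamine fluorescence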
#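 Buffer: 50 mM Hepes-Na pH 7.6, 10 mM MgCl2, 0.01% Nonidet P-40, 0.01% BSA. Enzyme 15 nM, pre-exposed to compound 15 min; substrates then added and fluorescence change tracked over 30 min.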
# JMJD2A Tudor inh: blocks the human JMJD2A Tudor domain. AlphaScreen JMJD2A-Tudor / H3K4me3 peptide binding. Potency, µM (series often up to 114 µM), actives largely listed as inhibitors. hit rate 4.4% among 390,000. AID 504339; also: nearly all actives have a fitted effect of over 50% in size
# HP1b chromo inh: inhibitors of HP1-beta chromodomain binding to methylated histone tails; P83916; AlphaScreen HP1-beta / biotin-H3K9me3 peptide binding; Potency, µM (highest dose often 114 µM), most hits filed as inhibitors; hit rate 0.56% among 390,000; also: nearly all actives have a fitted effect of over 70% in size
#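 AlphaScreen: HP1-beta (50 nM) preformed 30 min with biotin-H3(1-18)K9me3 peptide (50 nM) in PBS pH 7.4, 0.01% Tween-20. Compound added for 30 min at RT, then streptavidin donor/nickel chelate acceptor beads (10 ug/mL) for 30 min.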
# 12-LOX inh: blocks human arachidonate 12S-lipoxygenase; P18054; purified 12hLO, xylenol orange hydroperoxide absorbance; Potency, µM (titrated, usually from 108 µM), hits mostly inhibitors; hit rate 1.1% among 580,000; AID 1671190
# Target sequence (P18054 whole entry, looked up): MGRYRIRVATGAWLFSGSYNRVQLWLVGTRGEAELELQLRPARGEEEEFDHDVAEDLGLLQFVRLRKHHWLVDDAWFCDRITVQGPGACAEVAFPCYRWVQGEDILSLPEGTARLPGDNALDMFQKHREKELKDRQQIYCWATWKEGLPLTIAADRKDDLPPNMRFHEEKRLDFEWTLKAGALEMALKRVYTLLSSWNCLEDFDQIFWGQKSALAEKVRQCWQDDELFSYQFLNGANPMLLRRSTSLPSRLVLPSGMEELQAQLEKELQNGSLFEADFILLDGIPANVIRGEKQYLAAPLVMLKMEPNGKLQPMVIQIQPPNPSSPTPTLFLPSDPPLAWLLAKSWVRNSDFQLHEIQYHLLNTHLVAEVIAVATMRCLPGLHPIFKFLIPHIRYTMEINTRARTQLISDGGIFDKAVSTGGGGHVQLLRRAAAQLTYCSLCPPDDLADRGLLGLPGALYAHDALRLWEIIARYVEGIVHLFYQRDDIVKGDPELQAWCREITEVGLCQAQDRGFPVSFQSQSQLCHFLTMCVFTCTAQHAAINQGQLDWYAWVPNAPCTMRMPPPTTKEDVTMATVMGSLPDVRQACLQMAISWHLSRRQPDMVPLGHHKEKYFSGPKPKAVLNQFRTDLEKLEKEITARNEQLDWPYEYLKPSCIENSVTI
#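 Hydroperoxide product was detected by ferrous iron/xylenol orange as the 573 to 405 nm absorbance ratio. Arachidonic acid at 40 uM (final) was turned over for 30 min at room temperature by 150 nM human 12hLO, pH 7.0 Hepes buffer, after 15 min compound preincubation.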
# BAZ2B block: inhibitors of human BAZ2B bromodomain | Potency, µM (doses to about 114 µM), hits mostly inhibitors | hit rate 4.4% among 360,000 | AlphaScreen BAZ2B-H3K14Ac peptide displacement | Q9UIF8 | AID 504333; also: nearly all actives have a fitted effect of over 60% in size
#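 In this displacement format the biotinylated H3(5-23) peptide acetylated at Lys14 serves as ligand at 50 nM, with BAZ2B at 50 nM in PBS pH 7.4 containing 0.01% Tween-20. Donor and acceptor beads are 10 ug/mL final.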
# G9a block: inhibitors of human histone lysine methyltransferase G9a | Q96KQ7 | G9a H3K9 monomethylation, AlphaScreen, 2 h | hit rate 8.8% among 350,000 | AID 504332 | Potency, µM (series often up to 102 µM), usual class: inhibitors; also: nearly all actives have a fitted effect of over 75% in size
#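 Readings reflect AlphaScreen signal from monomethyl-H3K9 antibody detection. HMT at 20 nM; substrate b-H3K9 500 nM; cofactor SAM 20 uM; 2 h RT reaction; compounds tested as titrations in qHTS with 15 min preincubation.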
# Numbers stand for hits; - = inactive; ? = inconclusive; . = not tested or not shown; ! = repeats disagree; [ ] = dose if it differs, or a comment. Calls follow the shape of the dose curve; as a rule, active = well fitted curve in the direction sought with a large enough effect; inconclusive = small, poorly fitted or top-dose-only effect, or another doubt; inactive = no such curve, though single readings can be large; an effect the other way counts as inactive or inconclusive.
SMILES,Sfp PPTase inh,JMJD2A Tudor inh,HP1b chromo inh,12-LOX inh,BAZ2B block,G9a block
CC(=O)Nc1ccccc1Sc1ccccc1,-,-,-,-,-,-
CCOc1ccc(Oc2ccc(Cl)cc2NC(=O)Cn2cnc3c2c(=O)n(C)c(=O)n3C)cc1,.,.,.,-,.,.
COCC1CN(Cc2ccccc2F)CC12CCNCC2 (configuration not stated),.,.,.,-,.,.
CC(=O)N=c1nc(-c2ccccc2)n(-c2ccccc2)s1,.,-,-,.,.,.
CCOC(=O)c1cc2c(N)c(C(=O)c3ccc(Br)cc3)sc2[nH]c1=O,28µM,-,-,-,-,50µM
Cc1nc(N)sc1-c1csc(Nc2ccc(Cl)cn2)n1,20µM,?,?,?,?,10µM
O=C(/C=C/c1ccc[nH]1)c1ccccc1,56µM,18µM,-,?,?,?
C[n+]1c(NCc2cc(Br)cc(Br)c2[O-])[nH]c2ccccc21,.,.,.,-,.,.
O=C(CCS(=O)(=O)c1ccccc1)Nc1nc2cc3c(cc2s1)OCCO3,-,-,-,-,79µM,?
c1ccc(CCN2CCNc3cc(Nc4ccc(N5CCOCC5)cc4)ncc3C2)cc1,.,.,.,-,.,.
Cc1nc(C)c(-c2csc(Nc3ccccn3)n2)s1,-,-,-,?,?,?
COCCn1nnnc1SCC(=O)c1ccccc1,50µM,-,-,-,-,-[2.33 µM]
COc1ccccc1OCC(=O)NC1CCSc2ccccc21 (configuration not stated),.,-,-,-,-,-[12.7 µM]
COc1ccc(S(=O)(=O)NC(C)C(=O)Nc2ccccc2F)cc1 (configuration not stated),-,-,-,-,-,40µM
O=C(COc1ccc(Cl)cc1)Nc1nnc(-c2ccco2)o1,-,28µM,-,-,22µM,-
COc1cccc(-c2nc3cc4c(cc3cc2CN2CCSCC2)OCO4)c1OC,.,.,.,-,.,.
COC(=O)c1nc(NC(C)=O)n[nH]1,-,.,.,.,-,15.8µM
CCCCCCCCCCCCCCC[C@@H](O)[C@@H](N)CO,45µM!,-,-,?,.,-
Cc1cc(C)c2c(c1)C(=O)C(=O)N2CCOc1ccccc1,.,.,.,-,.,.
CC(c1ccccc1)N1CCn2c(nc3cc(NC(=O)c4cccs4)ccc32)C1 (configuration not stated),-,-,-,-,-,?
NC(Cc1ccccc1)C(=O)N1CCN(c2ccccn2)CC1 (configuration not stated),.,.,.,-,.,.
COc1ccc(CC(=O)Nc2c(C(=O)N3CCN(c4ncccn4)CC3)oc3ccccc23)cc1OC,-,-,-,-,-,-
O=C(N/N=C1/CC2C=CCC12)c1ccco1 (configuration not stated),-,50µM,-,-,-,-
O=C(COc1ccc(Cl)cc1)Nc1ccc(NC(=O)c2ccco2)cc1,-,-,-,-,-,-
Cc1cc(SC(C)C(=O)c2ccc(Cl)cc2)nc2ccccc12 (configuration not stated),.,.,.,-,.,.
SMILES,Sfp PPTase inh,JMJD2A Tudor inh,HP1b chromo inh,12-LOX inh,BAZ2B block,G9a block
O=C1/C(=C/c2ccc([N+](=O)[O-])cc2)CCOc2ccc(F)cc21,.,.,.,-,.,.
COc1cccc(Nc2cc3[nH]ccc3c(C(=O)NCc3c(C)cc(C)[nH]c3=O)n2)c1,.,.,.,-,.,.
O=C(C[n+]1cc(Br)cc(Br)c1)c1cccc([N+](=O)[O-])c1,-,-,-,?,50µM,-
C/C(=N\Nc1ccc(F)cc1F)c1ccc(Br)s1,-,-,?,32µM,-,8.9µM
O=C1C(=Cc2ccc(F)cc2)CCc2ccccc21,.,.,.,-,.,.
O=C(c1cccnc1OC1CCN(Cc2ccccn2)C1)N1CCCCC1 (configuration not stated),.,.,.,-,.,.
Cc1cccc(CN2CCN(C(=O)c3cnc4ccccn4c3=O)CC2=O)c1,.,.,.,-,.,.
Oc1ccc(C2CNCCc3c2cc(O)c(O)c3Cl)cc1 (configuration not stated),40µM,35µM!,-,?,-,5.3µM!
COc1cc2c(C#N)c(N3CCN(C)CC3)nc(N)c2c(N)n1,-,.,.,-,-,50µM
CC1=C(C(=O)O)N2C(=O)C(NC(=O)c3nn(C)c(C)c3Cl)C2SC1 (configuration not stated),11.2µM,?,-,?,-,8.91µM
N#C/C(=C/c1ccc(N2CCOCC2)o1)C(=O)NC1CCCCC1,25.1µM,-,-,-,?,.
O=C1c2c(nc(COc3ccc(Cl)cc3)n2Cc2ccccc2)NCCN1CCOc1ccccc1,.,.,.,-,.,.
CC(C(=O)NC(N)=O)N1CCN(c2ccccc2F)CC1 (configuration not stated),.,.,.,-,.,.
O=C1/C(=C\c2cccs2)Sc2ccc3ccccc3c21,-,?,?,-,?,7.9µM
c1ccc(C2=Nc3c(ccc4ccccc34)C(c3ccncc3)=NN2)cc1,-,35.5µM,?,-,35.5µM,.
COc1ccc(-c2ccc(SCC(=O)Nc3nccs3)nn2)cc1OC,-,?,-,-,-,-
O=C(O)c1ccc(CSc2ncnc3c2cnn3Cc2ccccc2)cc1,-,-,-,-,-,.
Cc1ccc(C(=O)Oc2cccc(C)c2C)cc1Br,.,.,.,-,.,.
COc1cc(C(=O)OCC(=O)c2ccccc2)ccc1OCc1ccc(Cl)cc1,.,.,.,-,.,.
N#Cc1ccc(CNC(=O)[C@@H]2Cc3nc[nH]c3CN2Cc2cc3ccccc3o2)cc1,.,.,.,-,.,.
O=C(COC(=O)CCCc1nc2ccccc2s1)NC(=O)NCc1ccco1,-,?,-,-,56µM,?
O=C(CCN1N=C(c2ccccc2)CCC1=O)NCCCN1CCOCC1,-,-,-,-,-,50µM
NC(=O)c1ccccc1N/C=C1\CCCCC1=O,-,-,-,?,?,?
NS(=O)(=O)c1ccc(NC(=O)N2c3ccccc3Sc3ccccc32)cc1,-,-,-,?,50µM,.
CCN(CC)c1ccc(-n2cc3c(=O)n(C)c(=O)n(C)c3c2)cc1,-,56µM,32µM,-,32µM,-[12.7 µM]
SMILES,Sfp PPTase inh,JMJD2A Tudor inh,HP1b chromo inh,12-LOX inh,BAZ2B block,G9a block
O=C(N/N=C/c1ccco1)C1CC1c1ccccc1 (configuration not stated),-,?,?,-,50.1µM,-
CCOc1cc(N2CCOCC2)c(OCC)cc1NC(C)C(=O)N1CCC(C)CC1 (configuration not stated),-,?,-,35µM,-,40µM
O=C(CN1CCN(c2ccccc2O)CC1)Nc1ccc(S(=O)(=O)N2CCCCCC2)cc1,.,-,-,-,-,45µM
NC(=S)N/N=C/c1ccc2ccccc2c1,-,-,-,-,-,-
Cc1[nH]c2ccc(-c3n[nH]c(=S)n3-c3ccc(Br)cc3)cc2c1C,-,-,-,-,?,-
CCOc1cc(/C=C2\N=C(SC(C)C(N)=O)N(c3ccc(OC(F)F)cc3)C2=O)ccc1O (configuration not stated),45µM,?,-,-,-,?
Cc1cccc(C(=O)N(C2CCCCC2)C2CCCCC2)c1,.,.,.,-,.,.
CC(C)N(C(=O)Cn1c(CN2CCCCC2)nc2ccccc21)c1ccccc1,.,.,.,-,.,.
COc1cccc(CN2CCCC(N3CCc4ccccc4C3)C2)c1O (configuration not stated),-,-,-,-,-,?
